Laboratory results from PubChem BioAssay AID1490 (National Center for Advancing Translational Sciences (NCATS), 2009).
About 11,000 (3.5%) of roughly 310,000 compounds were called active. Not shown: some 4% with an inconclusive outcome. This is one part of a sample in which actives are shown more often than they occur. Calls come from the whole dose curve; as a rule, active = well fitted inhibition curve with a large enough effect; inconclusive = small, poorly fitted or top-dose-only effect, or another doubt; inactive = no such curve, though single readings can be large or run the other way.

Target: 4'-phosphopantetheinyl transferase ffp (Bacillus subtilis) (UniProt Q9F4F7)
Experiment: qHTS Assay for Inhibitors of Bacillus subtilis Sfp phosphopantetheinyl transferase (PPTase);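 note: the enzyme is Sfp with the accession as filed and its product quenches rhodamine fluorescence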;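 for largest response in the series, negative = inhibition: 0% = enzyme reaction without inhibitor and -100% = no enzyme wells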
Settings: Biochemical Sfp PPTase activity
How it was run: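 With Hepes-Na pH 7.6 buffer containing 10 mM MgCl2, Sfp (15 nM) modified BHQ-2-YbbR (12.5 uM) using rhodamine-CoA (5 uM). Two reads 30 minutes apart at 525/598 nm yielded each well's rate.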
Potency is the fitted concentration of half-maximal effect.

Row | SMILES | largest response in the series, negative = inhibition | Potency
1 | CCC(C)[C@H]1COCCS(=O)(=O)N1Cc1ccc(C)cc1 (stereo partly specified) | 13.1% (inactive) | –
2 | Cc1nc2c(-c3ccc(F)cc3)c(C)nn2c(C)c1CCC(=O)NCc1ccco1 | -2.36% (inactive) | –
3 | CCN(C(=O)CSc1ncn[nH]1)c1cccc2ccccc12 | – | 39.8 µM (active)
4 | Cc1sc(NC(=O)C2C3CCC(O3)C2C(=O)O)c(C(=O)OC(C)C)c1-c1ccc(Cl)cc1 (stereo unspecified) | – | 56.2 µM (active)
5 | N#Cc1ccccc1NC(=O)c1ccc2c(c1)OCO2 | 20.2% (inactive) | –
6 | COc1cccc(CNC(=O)C2CCCN(c3ncnc4c3nc3n4CCCCC3)C2)c1 (stereo unspecified) | 3.29% (inactive) | –
7 | NS(=O)(=O)c1ccc(CCNC(=O)CNC(=O)Cc2ccccc2)cc1 | -3.07% (inactive) | –
8 | CCn1cc(C(=O)NCCCN2CCCCCC2)c(=O)c2cc(S(=O)(=O)N3CCc4ccccc4C3)ccc21 | – | 89.1 µM (active)
9 | COC(=O)c1ccc(CSc2ccccc2C)o1 | 17.7% (inactive) | –
10 | COc1cc2c(cc1OC)CC(=O)N(CCCN(C)C[C@H]1Cc3cc(OC)c(OC)cc31)CC2 | 9.18% (inactive) | –
11 | Cc1cc(NC(=O)c2ccco2)c(=O)n(Cc2c(F)cccc2Cl)c1 | -1.88% (inactive) | –
12 | Oc1c(Cl)cc(Cl)cc1/C=N/c1ncn[nH]1 | -2.74% (inactive) | –
13 | O=C(COc1ccc(Cl)cc1Cl)N/N=C/c1ccccn1 | -29.7% (inactive) | –
14 | O=C(CN1C(=O)COc2ccccc21)NCCN1CCc2ccccc2C1 | 7.58% (inactive) | –
15 | CC1(C)CC(CC(=O)O)C(=O)O1 (stereo unspecified) | -8.59% (inactive) | –
16 | CC1CCN(C(=O)c2ccc3c(c2)NC(=O)CN3)CC1 | 6.69% (inactive) | –
17 | CC(=O)N(C1=C(Cl)C(=O)c2ccccc2C1=O)c1ccc(C(=O)O)cc1 | – | 1 µM (active)
18 | Cc1cccc(OCC(=O)Nc2ccc(NC(=O)c3ccco3)c(C)c2)c1 | 16.8% (inactive) | –
19 | CSc1ccccc1NC(=O)c1cc(C2CC2)on1 | – | 17.8 µM (active)
20 | CCN1CCc2c(C#N)c(NCc3ccccc3)nc(NCCO)c2C1 | -12.9% (inactive) | –
21 | CN1CCN(c2ccccc2NC(=O)COc2ccc(C3CCCCC3)cc2)CC1 | -19.2% (inactive) | –
22 | COC(=O)c1[nH]c2ccccc2c1NC(=O)CN1CCCc2ccccc21 | – | 39.8 µM (active)
23 | Cc1nnc(N/N=C/c2cccs2)[nH]c1=O | – | 89.1 µM (active)

Row | SMILES | largest response in the series, negative = inhibition | Potency
24 | C=CCc1ccccc1OCC(O)CN1CCN(CCO)CC1 (stereo unspecified) | 5.68% (inactive) | –
25 | CCOC(=O)/C(C#N)=C/c1ccc(N2CCCCC2)cc1 | -25.4% (inactive) | –
26 | O=C(NCC(=O)N1CCC2(CC1)NCCc1[nH]cnc12)c1ccc(Br)cc1 | 9.84% (inactive) | –
27 | CC(N)(C(=O)O)c1ccc(-c2nn[nH]n2)cc1 (stereo unspecified) | – | 35.5 µM (active)
28 | NC(=O)c1c(Nc2nc3c(F)cccc3s2)sc2c1CCCC2 | – | 44.7 µM (active)
29 | CN(CCNC(=O)c1cc2c(-c3ccccc3F)nn(C)c2s1)C1CCCCC1 | 5.98% (inactive) | –
30 | COc1ccc(CCNC(=O)NS(=O)(=O)c2ccc(C)cc2)cc1OC | 17.5% (inactive) | –
31 | O=C(CSc1ccc(-c2ccco2)nn1)NCc1ccc2c(c1)OCO2 | – | 50.1 µM (active)
32 | NS(=O)(=O)c1ccc(NC(=S)Nc2ccc(Br)c(Cl)c2)cc1 | – | 56.2 µM (active)
33 | Cc1ccc2nc(-c3ccc(Br)cc3)cn2c1 | 17% (inactive) | –
34 | CC(C)Sc1nnc([C@H](Cc2ccccc2)NC(=O)OC(C)(C)C)o1 | – | 50.1 µM (active)
35 | N#Cc1cc([N+](=O)[O-])ccc1NCC1CCCO1 (stereo unspecified) | 13.1% (inactive) | –
36 | CC(C)c1cc(C(=O)N/N=C/c2ccoc2)c(O)c(C(C)C)c1 | 13.5% (inactive) | –
37 | O=C(N/N=C/c1ccc2c(c1)OCO2)C(=O)N1CCCC1 | 24.9% (inactive) | –
38 | O=c1cc(CO)oc(C(Nc2cccc(C(F)(F)F)c2)c2ccccn2)c1O (stereo unspecified) | – | 7.94 µM (active)
39 | NC(=O)c1oc2ccccc2c1NC(=O)Cc1ccccc1 | 0.75% (inactive) | –
40 | CCOC(=O)c1c(NC(=O)CSc2nccc(=O)[nH]2)sc(C)c1C | 2.75% (inactive) | –
41 | O=S(=O)(NC1CC2CCC1C2)c1ccc(Cl)cc1 (stereo unspecified) | 6.14% (inactive) | –
42 | Cc1ccnc(NC(=O)CCNS(=O)(=O)c2ccc(C)c(C)c2)c1 | 9.67% (inactive) | –
43 | O=C(CCCC(=O)N1CCN(c2cccc(Cl)c2)CC1)c1ccccc1 | -3.1% (inactive) | –
44 | CC(C)Sc1ncnc2c1cnn2-c1ccccc1 | -5.09% (inactive) | –
45 | O=S(=O)(Cc1nnnn1-c1ccc(Br)cc1)c1ccc(F)cc1 | 6.04% (inactive) | –
46 | O=C(Cn1nc(C(=O)O)c2ccccc2c1=O)Nc1ccc(F)cc1 | 1.99% (inactive) | –

Row | SMILES | largest response in the series, negative = inhibition | Potency
47 | O=C(COc1ccc(Cl)cc1)NCCS(=O)(=O)N1CCN(c2ccc(F)cc2)CC1 | -3.01% (inactive) | –
48 | COc1ccc(Cl)cc1NS(=O)(=O)c1cccc(C(=O)NCC2CCCO2)c1 (stereo unspecified) | 12.9% (inactive) | –
49 | COc1ccc(CNC(=O)CN(c2ccc(OC)c(Cl)c2)S(=O)(=O)c2ccc(C)cc2)cc1 | 17.9% (inactive) | –
50 | COc1ccc(CN2CCNC(=O)C2CC(=O)NCc2cn[nH]c2-c2ccccc2)c(F)c1 (stereo unspecified) | 15.4% (inactive) | –
51 | CCS(=O)(=O)Nc1ccc(C(=O)NCCSc2ccccc2)cc1 | 22% (inactive) | –
52 | COc1ccc(-c2nc(SCC(=O)N3CCCC3)n[nH]2)cc1 | 14.1% (inactive) | –
53 | C[N+](C)(C)CCNC(=O)c1cc[n+](Cc2ccccc2)c(/C=N/O)c1 | 3.04% (inactive) | –
54 | CCOC(=O)C1CCN(C(=O)C2CCCN(S(=O)(=O)c3ccc(OC)c(Cl)c3)C2)CC1 (stereo unspecified) | 3.96% (inactive) | –
55 | CCn1cc(C(=O)NCC2CCCO2)c(=O)c2cc(S(=O)(=O)N3CCCCC3)ccc21 (stereo unspecified) | 4.08% (inactive) | –
56 | Cc1cccc(Nc2nc(-c3ccccc3)cs2)n1 | -27.9% (inactive) | –
57 | COc1cc(C(=S)N2CCOCC2)cc(OC)c1OC(=O)c1ccc([N+](=O)[O-])cc1[N+](=O)[O-] | 7.82% (inactive) | –
58 | C=CCc1cccc(/C=N/NC(=O)COc2ccc(-n3cnnn3)cc2)c1O | 15.1% (inactive) | –
59 | O=C(Oc1ccc(Br)cc1C(=S)N1CCOCC1)c1cccc([N+](=O)[O-])c1 | – | 50.1 µM (active)
60 | Cc1cc(-c2ccc(S(=O)(=O)N3CCc4ccccc4C3)s2)on1 | 12.5% (inactive) | –
61 | O=[N+]([O-])c1ccc(N2CCSCC2)cc1O | 17.8% (inactive) | –
62 | CC1CCN(C(=O)C2CCN(S(=O)(=O)N3CCC4(CC3)OCCO4)CC2)CC1 | 17.9% (inactive) | –
63 | O=C(c1c(F)cccc1Cl)N1CCN(c2ccccn2)CC1 | 2.71% (inactive) | –
64 | O=C(OCCN=C1NS(=O)(=O)c2ccccc21)c1cccc([N+](=O)[O-])c1 | 0.751% (inactive) | –
65 | CS(=O)(=O)c1ccc(Cl)c(NC(=O)Nc2ccccc2)c1 | 7.87% (inactive) | –
66 | CCOc1ccc(-n2c(SCC(N)=O)nnc2-c2ccco2)cc1 | 27.1% (inactive) | –
67 | CCN(CC)c1ccc(/C=N/Nc2nc(C)cc(C)n2)c(O)c1 | -14.7% (inactive) | –
68 | COc1ccc(N2CCN(C(=O)CSc3ncnc4c3cnn4-c3ccc(OC)cc3)CC2)cc1 | -1.71% (inactive) | –
69 | C=CCn1c(CCc2ccc(OC(C)C)cc2)n[nH]c1=S | 14.2% (inactive) | –

Row | SMILES | largest response in the series, negative = inhibition | Potency
70 | COc1cc(NC(=S)N2CCCC(C)C2)c(OC)cc1Cl (stereo unspecified) | – | 14.1 µM (active)
71 | O=C(CCC1CCCC1)N=C1SC2CS(=O)(=O)CC2N1Cc1ccccc1 (stereo unspecified) | 11.9% (inactive) | –
72 | Cc1cc(S(=O)(=O)NCC(C)C)ccc1OCC(=O)NC1CC1 | 18.8% (inactive) | –
73 | Cc1cccc(NC(=O)c2sc3nc(N4CCOCC4)c4c(c3c2N)CCCC4)c1 | – | 17.8 µM (active)
74 | CC(CCc1ccccc1)NC(=O)COC(=O)c1ccc(F)cc1 (stereo unspecified) | -4.51% (inactive) | –
75 | CCOC(=O)c1ccc(N2C(=O)CC(N(C)Cc3ccccc3)C2=O)cc1 (stereo unspecified) | 16.2% (inactive) | –
76 | O=C(Cn1nnc(-c2ccccc2)n1)N/N=C/c1ccc(-c2ccc(Cl)cc2)o1 | 25.9% (inactive) | –
77 | CCOC(=O)c1cnc(SCC(=O)NCc2ccco2)nc1N | -17.3% (inactive) | –
78 | CCCCOP(=O)(c1ccc(N(C)C)cc1)C(O)c1cc(OC)ccc1OC (stereo unspecified) | 4.86% (inactive) | –
79 | CCOC(=O)c1c(NC(=S)NC(=O)c2ccco2)sc2c1CCCC2 | -0.0002% (inactive) | –
80 | CCCSc1nc(NCc2ccco2)c2c3c(sc2n1)COC(C)(CC)C3 (stereo unspecified) | -1.25% (inactive) | –
81 | COC(=O)Nc1ccc(S(=O)(=O)Nc2cc(OC)nc(OC)n2)cc1 | -10.4% (inactive) | –
82 | CC(=O)Nc1ccc(S(=O)(=O)N2N=NC3C2C2CC4C3(CN(C(=O)OC(C)(C)C)S4(=O)=O)O2)cc1 (stereo unspecified) | 11.6% (inactive) | –
83 | COc1c(O)cc2oc(-c3ccc(O)c(O)c3)cc(=O)c2c1O | – | 50.1 µM (active)
84 | CCOc1ccc(CNC(=O)CCC(=O)N2CCSc3ccccc32)cc1 | 11.6% (inactive) | –
85 | CCOc1ccc(C(c2c(C)[nH][nH]c2=O)c2c(C)[nH][nH]c2=O)cc1OCC | 2.34% (inactive) | –
86 | CCOc1ccc(N/C(N)=N/c2nc(C)c(C)c(=O)[nH]2)cc1 | 12.8% (inactive) | –
87 | O=C(c1ccc2ccccc2n1)N1CCN(c2ccccc2Cl)CC1 | -10.1% (inactive) | –
88 | CC(=O)N1Cc2ccccc2CC1C(=O)O (stereo unspecified) | 6.16% (inactive) | –
89 | Cc1csc(NC(=O)CN2CCCCCC2)n1 | – | 79.4 µM (active)
90 | CCN(CC)S(=O)(=O)c1cc([N+](=O)[O-])ccc1NNC(=O)Nc1ccccc1 | – | 56.2 µM (active)
91 | COc1cccc(CNC(=O)C2CCCN(S(=O)(=O)N3CC(C)CC(C)C3)C2)c1 (stereo unspecified) | 6.86% (inactive) | –
